Values without a mark were called inactive. Activity calls are given as the source filed them. Calls follow the shape of the dose curve; as a rule, active = well fitted curve in the direction sought with a large enough effect in the repeat runs; inconclusive = weak or mixed curves; inactive = flat fitted curve, though single readings scatter.
Experiment: qHTS assay to test for compound auto fluorescence at 460 nm (blue) in HepG2 cell free culture (AID 720685)
Settings: Cell-free culture medium, blue autofluorescence 405/460 nm; series mostly up to 91.3 µM; fluorescence, % of fluorescent control: at the top concentration
Description: U.S. Tox21 Program National Center for Advancing Translational Sciences [NCATS] NIH Chemical Genomics Center [NCGC] U.S. Environmental Protection Agency [EPA] National Institutes of Environmental Health Sciences [NIEHS] National Toxicology Program [NTP] U.S. Food and Drug Administration [FDA] Tox21 Assay Overview: Compound auto fluorescence often interferes with screening of the compound library against various biological targets and signaling pathways. Some of these compounds may have fluorophoric properties. Such properties may interfere with the assay outputs resulting in false positives and/or negatives. To decrease such complications and ensure the compound activities are relevant in terms of biological response, the Tox21 10K compound library was screened for auto fluorescence. From the fluorophores used as reporter signals in our screening assays, the auto fluorescence equivalencies of compounds against three fluorophores have been evaluated: Triamterene, Fluorescein and Rose Bengal sodium for blue, green and red fluorescence, respectively. The fluorescence intensities were measured using Excitation/Emission wavelengths at 405/460nm, 485/535nm and 540/590nm for blue, green and red labels, respectively. This assay includes the blue fluorescence data.
Tox21 Assay Protocol Summary: 5 uL of culture medium (MEM containing 10% FBS) per well was dispensed into black wall/clear bottom 1536-well plates using a Multidrop Combi Dispenser (ThermoFisher Scientific, Waltham, MA). After 23 nL compound or DMSO vehicle was transferred into assay plate by a pintool work station (Kalypsys, San Diego, CA), fluorescence intensities in the assay plates were measured by an Envision (PerkinElmer, Shelton, CT) plate reader using three labels for measuring blue, green and red fluorescence at […] 460, 535 and 590nm respectively.
% is scaled to controls: 0 for no effect and ±100 for the full control effect.

SMILES	fluorescence, % of fluorescent control	Potency
O=C(O)CCn1c2c(c3ccccc31)C[C@H](NS(=O)(=O)c1ccc(F)cc1)CC2	0.0365% [at 46 µM]	
O=C1NCCN1CCN1CCC(c2cn(-c3ccc(F)cc3)c3ccc(Cl)cc23)CC1		inactive
CC(=O)OC(OC(C)=O)c1ccc([N+](=O)[O-])o1	0.226% [at 95.7 µM]	
NCCCCCCNCCCCCCN	0.0274%	
CC(C)(c1cc(Br)c(OCCO)c(Br)c1)c1cc(Br)c(OCCO)c(Br)c1	0.203%	
Cc1occc1SSc1ccoc1C	0.0781%	
CC(NCCC(c1ccccc1)c1ccccc1)c1ccccc1 (stereo not given)	-0.0203% [at 46 µM]	
CCOC(=O)C1=C(C)NC(C)=C(C(=O)OCC)C1c1ccccc1/C=C/C(=O)OC(C)(C)C	1.76% [at 46 µM]	
O=C(O)CC(=O)O	0.0114%	
O=C1OC(=O)c2cccc3cccc1c23	-0.0615%	
CCN(CC)c1ccc(N)cc1	0.0485% [at 95.7 µM]	
O=Nc1ccc(NO)cc1	-0.197% [at 95.7 µM]	
CCCCCCOc1ccc(O)cc1	-0.137%	
CCOC(=O)N1CCC(=C2c3ccc(Cl)cc3CCc3cccnc32)CC1		inactive
CC(C)OC(=O)c1cc(C(=O)OC(C)C)cc([N+](=O)[O-])c1	0.216% [at 95.7 µM]	
CCCCCCOc1cc(C)c(O)c(C)c1C	0.0531% [at 95.7 µM]	
COCC(=O)O[C@]1(CCN(C)CCCc2nc3ccccc3[nH]2)CCc2cc(F)ccc2[C@@H]1C(C)C	0.0158% [at 46 µM]	
COc1cc(C=C2CCC/C(=C\c3ccc(O)c(OC)c3)C2=O)ccc1O	0.592% [at 46 µM]	
NC1(c2ccc(-c3nc4ccn5c(=O)[nH]nc5c4cc3-c3ccccc3)cc2)CCC1	0.328% [at 46 µM]	
C[C@@]12C(=O)OC(=O)[C@]1(C)C1CCC2O1	-0.0149% [at 18.6 µM]	

SMILES	fluorescence, % of fluorescent control	Potency
CCCCOc1ccc(C(=O)CCN2CCCCC2)cc1	0.0259% [at 18.6 µM]	
NC(=O)C(=O)N/N=C/c1ccc([N+](=O)[O-])o1	-0.0813% [at 46 µM]	
Clc1ccc(C(c2ccccc2Cl)C(Cl)Cl)cc1 (stereo not given)		inactive
CCN=c1cc2oc3cc(NCC)c(C)cc3c(-c3ccccc3C(=O)OCC)c-2cc1C		inactive
CCCCN(CCCC)CCC(O)c1cc2c(Cl)cc(Cl)cc2c2cc(C(F)(F)F)ccc12 (stereo not given)	-0.0142% [at 18.6 µM]	
COc1ccc2sc(C(=O)Nc3nnn[nH]3)c(OC(C)C)c2c1	0.0562%	
CCc1cccc(C)c1	-0.235% [at 95.7 µM]	
C=CC(=O)OCCOCC(CC)(COCCOC(=O)C=C)COCCOC(=O)C=C	-0.122% [at 95.7 µM]	
CC(O)C#CC(C)O (stereo not given)	0.083%	
S=P(N1CC1)(N1CC1)N1CC1		inactive
CCCCCCCCCCCCCC[n+]1ccccc1	0.0534%	
CCN(CC)CCCN(c1ccccc1)C1Cc2ccccc2C1	-0.0165% [at 46 µM]	
CCCCCCCOC(=O)c1ccc(O)cc1		inactive
O=C1NC2CCCCN2C12CCN(CCCN1c3ccccc3CCc3ccc(Cl)cc31)CC2 (stereo not given)	0.0061% [at 46 µM]	
CCCCOC(=O)C(C)CC (stereo not given)	-0.0151%	
CC=O	0.0043% [at 95.7 µM]	
CCC(C)c1cc([N+](=O)[O-])cc([N+](=O)[O-])c1OC(=O)OC(C)C (stereo not given)	-0.368%	
CCN=C1C=CC(=C(c2ccc(N(CC)CC)cc2)c2ccc(N(CC)CC)cc2)c2ccccc21	-0.0327%	
C=C(C)C(=O)OCCC[Si](Cl)(Cl)Cl	-0.104%	
CCO[Si](CCCSSSSCCC[Si](OCC)(OCC)OCC)(OCC)OCC	-0.0344%	

From PubChem BioAssay (Tox21)
